Reference: PubChem BioAssay AID1851 (National Center for Advancing Translational Sciences (NCATS), 2009)
Out of some 16,000 compounds screened, about 5,100 (32%) were called active. Roughly 25% stayed inconclusive and do not appear here. Calls follow the shape of the dose curve; as a rule, active = well fitted curve in the direction sought with a large enough effect; inconclusive = small, poorly fitted or top-dose-only effect, or effect the other way; inactive = no such curve, though single readings can be large or run the other way. This is one part of the list.

What follows are compounds tested against Cytochrome P450 3A4 (Homo sapiens) (UniProt P08684) (assay: Cytochrome panel assay with activity outcomes). Details: recombinant CYP, pro-luciferin dealkylation, luminescence, p450-cyp3a4; series mostly up to 57.1 µM; activity, negative = inhibition: at the top concentration.
% is scaled to controls: 0 for no effect and ±100 for the full control effect.

Chain of Cytochrome P450 3A4 (Homo sapiens) (P08684 whole entry, looked up): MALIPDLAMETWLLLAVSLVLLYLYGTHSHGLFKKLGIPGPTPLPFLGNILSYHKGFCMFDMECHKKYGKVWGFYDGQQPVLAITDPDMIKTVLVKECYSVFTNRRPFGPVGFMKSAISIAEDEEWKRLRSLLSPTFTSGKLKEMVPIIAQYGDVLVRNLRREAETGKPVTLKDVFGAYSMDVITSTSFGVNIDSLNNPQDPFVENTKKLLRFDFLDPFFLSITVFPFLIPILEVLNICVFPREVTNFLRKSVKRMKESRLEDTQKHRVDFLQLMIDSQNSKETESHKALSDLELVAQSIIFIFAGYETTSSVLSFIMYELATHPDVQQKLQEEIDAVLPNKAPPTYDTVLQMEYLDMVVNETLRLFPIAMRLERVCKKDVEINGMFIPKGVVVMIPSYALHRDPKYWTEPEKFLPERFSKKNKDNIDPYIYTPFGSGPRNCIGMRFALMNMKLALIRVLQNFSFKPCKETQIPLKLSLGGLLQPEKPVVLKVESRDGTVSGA

activity, negative = inhibition, inactive:
CN(C)Cc1cc(Cl)c(O)c(CN(C)C)c1 -5.94% [at 11.4 µM]
COCc1c(C(N)=O)nnn1-c1nonc1N 3.21%
CC(C)NC[C@H](O)COc1cccc2ccccc12 3.12%
Cn1c(=O)c(-c2ccc(Cl)cc2)nc2cncnc21 -13.1%
CCn1cc(C(=O)O)c(=O)c2cc3c(cc21)OCO3 3.68%
CCCC(=O)NNC(=O)Nc1ccccc1 -11.8% [at 2.29 µM]
COc1cnc(-c2ccccn2)nc1Sc1c(Cl)cccc1Cl -4.39%
O=C1C=C(Nc2nc(C(=O)O)cc(=O)[nH]2)c2ccccc2C1=O -12.4% [at 11.4 µM]
C=C(Br)CN(C)CC(=C)Br -1.54% [at 11.4 µM]
C#CCCCO/N=C1/[C@H]2O[C@@H]2[C@@H](O)[C@H]2[C@H]1CCn1c(=O)n(Cc3cc4c(cc3Cl)OCO4)c(=O)n12 -10.8% [at 11.4 µM]
CC(=O)C1=C(NC(=O)c2ccc(F)cc2)CC2C1C2(C)C (centres undefined) 10% [at 2.29 µM]
COCC(=O)N1CCC2(CC1)CN(c1ccccn1)C2 0.699%
Cn1c(=O)n(C)c2cc(S(=O)(=O)O)ccc21 -5.49%
CN(C)c1ncc2ncc(=O)n(CCC#N)c2n1 -17.1%
Cc1cccc(-c2n[nH]c([N+](=O)[O-])n2)c1 -5.58% [at 2.29 µM]
Cc1ccc(NC(=O)Cn2nc([N+](=O)[O-])c(Br)c2C)cc1C -24.1% [at 2.29 µM]
COc1nc(OCCNC(C)=O)nc(N(C)C)n1 4.84% [at 2.29 µM]
CNc1nc(-c2ccccc2C(F)(F)F)nc2ccccc12 -26.2%
C/C(=N/NC(=O)c1ccc(NC(=O)c2ccc(F)cc2)cc1)c1ccccc1 15.1% [at 0.457 µM]
O=C1[C@@H]2[C@@H](C(=O)N1c1ccc(OCc3ccccc3)cc1)[C@@H]1c3ccccc3[C@@H]2[n+]2ccccc21 -9.33% [at 11.4 µM]
Cc1ccc(C)c(OCCCC(C)(C)C(=O)O)c1 5.28% [at 25.6 µM]
CC(=O)NC1(c2ccc(F)cc2)CCN(C(=O)Nc2ccc(F)cc2F)CC1 -17.4%
Cc1cccc(N2CC(O)=C(c3nc4ccccc4n3C)C2=N)c1 -27.6%
O=C(O)[C@H](CCc1ccccc1)N1C(=O)c2ccccc2C1=O 9.26% [at 11.4 µM]
COCCNC(=O)CSc1ncnc2sccc12 0.766% [at 2.29 µM]
COc1ncc2ncc(=O)n(C)c2n1 -13%
C=CCN(CC=C)C(=S)Nc1ccccc1 -16.5% [at 2.29 µM]
COc1cccc2c1C(=O)c1c(O)c3c(c(O)c1C2=O)C[C@@](O)(C(=O)CO)C[C@H]3O[C@H]1C[C@@H](N)[C@H](O)[C@@H](C)O1.[W] -15.2% [at 11.4 µM]
CC(C)[C@@H](OCc1ccccc1)[C@H](C)/C=N\OC[C@@H](O)[C@@H]1O[C@@H]2OC(C)(C)O[C@@H]2[C@H]1O -28.7% [at 11.4 µM]
COC(Cc1nnc(SC)n1-c1ccccc1)OC 19.6%
O=C(COc1cccc(NC(=O)c2cccc([N+](=O)[O-])c2)c1)c1ccc(Br)cc1 25.1%
Cc1cc(N)ccc1NC(=O)c1ccccc1 -26.1%
Cc1nn(-c2ccc(F)cc2)c(Cl)c1/C=C(\CCC(=O)O)c1nc2ccccc2s1 21.6%
Clc1ccc2c(NC3CCC(N4CCCCC4)CC3)ccnc2c1 (centres undefined) -1.29% [at 11.4 µM]
O=C(O)CNC(=O)[C@@H](CS)Cc1ccccc1 0.949%
O=C(CCN1CCCCC1)c1csc2ccccc12 -13.8% [at 11.4 µM]
CCc1cccc2c(-c3ccccc3)c3c(nc12)OCC3 -68.4%
CCCn1nc(Oc2nc(NCC)nc(NCC)n2)ccc1=O -15%
Brc1ccc2cccnc2c1 25.9%
CC(=O)Nc1ccc(C(=O)NNC(=O)CCc2ccccc2)cc1 4.97%
OC[C@@H](O)[C@@H](O)[C@@H](O)[C@@H](O)c1nc2ccc(Cl)cc2[nH]1 -5.7% [at 11.4 µM]
c1ccc(CCc2nc(-c3ccccc3)no2)cc1 -24.8%
O=C(NNS(=O)(=O)c1ccc(Cl)cc1)NC1CCCCC1 14.5%
C/C(=N\NC(=O)c1cccc(C)c1)c1cccc(NC(=O)c2ccco2)c1 -7.23% [at 2.29 µM]
O=C(c1cccc(F)c1)N1CCC2(CCCN(C(c3ccccc3)c3ccccc3)C2)CC1 -29.9%
CC(C)OC(=O)c1cc2ccccc2oc1=O -3.83%
COc1ccc(OC)c(C2N(c3cc(C)on3)C(=O)C3CCCN32)c1 (centres undefined) -29.9%
CCOC(=O)c1ccccc1NC(=O)/C(C)=C/C(=O)O -19.6%
Cc1cc(OC(=O)c2ccc(Cl)cc2)cc(=O)n1C -9.63%
O=[n+]1c2c(n([O-])c3cc(F)c(F)cc31)CCCC2 4.83%
NC(=O)c1ccc(C2SCC(=O)N2Cc2ccccc2)cc1 (centres undefined) 8.69%
Cc1ccc(S(=O)(=O)Nc2ccccc2C(=O)c2ccc(C)c(C)c2)cc1 -2.65% [at 11.4 µM]
CNC(=O)/C(C#N)=c1\s/c(=C/C(=O)OC)c(=O)n1-c1ccccc1 -3.36%
CCC(=O)Nc1c2c(nc3c1CCC3)CCCC2 -10.1%

AC50, active:
CC(C)CCn1nnnc1C(c1ccc(F)cc1)N1CCN(C(=O)c2ccco2)CC1 (centres undefined) 7.94 µM
Cc1[nH]nc(-c2ccc(O)cc2O)c1-c1ccc(Cl)cc1 3.55 µM
COc1ccc(Oc2ncc3ncc(=O)n(C[C@H]4CCCO4)c3n2)cc1 12.6 µM
COc1ncc2nc(-c3cccs3)c(=O)n(CCC#N)c2n1 10 µM
NNC(=O)CNC(c1ccccc1)c1cc(Br)ccc1NC(=O)c1ccccc1Br (centres undefined) 0.794 µM
C=CCNC(=O)c1ccc(Cn2c(=S)[nH]c3cc4c(cc3c2=O)OCO4)cc1 7.94 µM
O=C(CSCc1cccc(Cl)c1)N/N=C/c1ccc(OCC(=O)N2CCCCC2)cc1 14.1 µM
O=C(c1cnccn1)N1CCC[C@@]2(CCN(Cc3ccncc3)C2)C1 15.8 µM
Cc1cc2cc(C)c3nnc(SCC(=O)NCc4ccc5c(c4)OCO5)n3c2cc1C 0.562 µM
Cc1cccc(C)c1NC(=O)C(NC=O)c1ccccc1Cl (centres undefined) 10 µM
Cc1ccc2c(c1)N(CCC(=O)NCc1ccc3c(c1)OCO3)C(=O)CO2 0.112 µM
Cc1cccc(CNc2ncnc3ccc(-c4ccc5c(c4)OCO5)cc23)c1 2 µM
Cn1c(Cc2cccc3ccccc23)nnc1SCC(=O)N1CCN(c2ccccc2)CC1 1.58 µM
CCCNC(=O)OC[C@@H]1O[C@H](c2ccccc2)C=C[C@@H]1Oc1ccc(OC)cc1 3.98 µM
O=C(Nc1ccc(N2CCCCC2)cc1)c1cncc(Br)c1 1.41 µM
O=c1c2ccccc2nc2n1C(CSCc1cccc(C(F)(F)F)c1)CS2 (centres undefined) 4.47 µM
COc1ccc2[nH]cc(CCNc3cc(-c4ccccc4OC)ncn3)c2c1 6.31 µM
Cc1ccc(C(c2nnnn2CC2CCCO2)N2CCN(C(=O)c3ccco3)CC2)cc1 (centres undefined) 3.55 µM
COc1cc(C(=O)NCCC(C)C)c([N+](=O)[O-])cc1OC 15.8 µM
CCC(=O)Nc1ccc(C(=O)OCC(=O)c2ccc(C)c([N+](=O)[O-])c2)cc1 7.94 µM
COc1ccc(Oc2ncc3nc(C)c(=O)n(Cc4cccs4)c3n2)cc1 3.16 µM
COc1ccc(N2CCN(C(CNC(=O)C3CCCCC3)c3cccnc3)CC2)cc1 (centres undefined) 4.47 µM
CC(C)CC(C(=O)NCC1CCCO1)N(C(=O)Cn1nnc(-c2ccc(F)cc2)n1)c1cccc(C(F)(F)F)c1 (centres undefined) 10 µM
COc1ccc(NC(=O)CN2c3cccc4cccc(c34)S2(=O)=O)cc1 4.47 µM
Clc1ccccc1-c1ccc2ncnc(NCCN3CCOCC3)c2c1 5.01 µM
Cc1cccc(CNc2ncncc2-c2cccnc2)c1 0.631 µM
Cc1noc(C)c1-c1cncnc1NCc1ccccc1 2 µM
COc1ccccc1CNc1ccnc(-c2cccc(C#N)c2)n1 3.98 µM
C/C(CCN1CCCCc2nc(C)c(C)cc21)=N\O[C@@H](C)CN1CCCCc2nc(C)c(C)cc21 3.98 µM
COc1ccc(O[C@H]2C=C[C@@H](c3ccccc3)O[C@H]2CO/N=C2/[C@H]3O[C@@H]3[C@@H](O)[C@H]3[C@H]2CCn2c(=O)n(-c4ccccc4)c(=O)n23)cc1 3.16 µM
O=C1NCCN1Cc1ccccc1F 15.8 µM
CCC(Sc1nc2cc3c(cc2c(=O)n1Cc1ccco1)OCO3)C(=O)Nc1ccccc1OC (centres undefined) 1.58 µM
Cc1cccc(NC(=O)CSc2nnc(-c3ccco3)c(-c3ccco3)n2)c1C 15.8 µM
O=C1c2ccccc2C(=O)N1CCCCN(C(=O)c1ccc([N+](=O)[O-])cc1)c1ccc(Cl)cc1 25.1 µM
Cc1cccc(Cc2c(C)nc3nc(SCC(=O)NCc4ccco4)nn3c2C)c1 11.2 µM
CC(C)OCCCN1CN(S(=O)(=O)c2cccc(Cl)c2)c2nc3ccccc3nc21 7.94 µM
CC(NC(=O)CCSc1nc(-c2ccc3c(c2)OCO3)cc(C(F)(F)F)n1)c1ccccc1 (centres undefined) 0.0398 µM
O=C(NC(=S)N(Cc1ccccc1)Cc1ccccc1)c1ccccc1F 15.8 µM
COc1ccccc1CNc1nc(-c2cccc(C#N)c2)nc2ccccc12 10 µM
O=C(Nc1cccc2ncccc12)c1ccc(-c2ccc(Br)cc2)o1 2.82 µM
Cc1ccc(NC(=S)Nc2nc(CC(=O)Nc3ccccc3)cs2)cc1 6.31 µM
CCC(C(=O)NC(C)(C)C)N(C(=O)Cn1nnc(-c2cccs2)n1)c1cnc2ccccc2c1 (centres undefined) 2 µM
Cc1ccccc1CSc1nsc(N)n1 25.1 µM

AC50, inactive:
Cc1ccc(C(=O)Oc2cc(C)n(C)c(=O)c2)cc1
COc1ccc(N2CCN(Cc3nc4c(c(=O)n(C)c(=O)n4C)n3CC(C)=O)CC2)cc1
